Source: PubChem BioAssay AID1851 (National Center for Advancing Translational Sciences (NCATS), 2009)
Among all 16,000 compounds or so, about 5,100 (32%) were called active. Not shown: some 25% with an inconclusive outcome. Calls come from the whole dose curve; as a rule, active = well fitted curve in the direction sought with a large enough effect; inconclusive = small, poorly fitted or top-dose-only effect, or effect the other way; inactive = no such curve, though single readings can be large or run the other way. Some of the results follow.

molecular target: Cytochrome P450 3A4 (Homo sapiens) (UniProt P08684); experiment: Cytochrome panel assay with activity outcomes; conditions: recombinant CYP, pro-luciferin dealkylation, luminescence, p450-cyp3a4; series mostly up to 57.1 µM; activity, negative = inhibition: at the top concentration
Procedure: The P450 gene superfamily is involved in the metabolism and clearance of xenobiotics. This assay used various human CYP P450 isozymes to measure the dealkylation of various pro-luciferin substrates to luciferin. The luciferin is then measured by luminescence after the addition of a luciferase detection reagent. Pro-luciferin substrate concentration in the assay was equal to its KM for its CYP P450 isozyme. Inhibitors and some substrates limit the production of luciferin, and decrease measured luminescence.
NCGC Assay Protocol Summary:
1, Reagent, 2 uL, Isozyme and Pro-Luciferin
2, Library compounds, 23 nl, 40 uM to 0.24 nM dilution series
3, Controls, 23 nl, Isozyme specific inhibitor
4, Reagent, 2 uL, NADPH regeneration solution
5, Incubation time, 60 min, Isozyme specific temperature
6, Reagent, 4ul, Detection reagent
7, Incubation time, 20 min, Isozyme specific temperature
8, Detection, 1 sec, ViewLux luminescent read
The luciferase-based P450-GloTM Screening Systems were obtained from Promega (Madison, WI) for CYP 1A2 (V9770), CYP 2C9 (V9790), CYP2 C19 (V9880), CYP 2D6 (V9890), and CYP 3A4 Luciferin-PPXE (V9910) and were adapted for 1,536-well microplates and an automated protocol. The control compounds furafylline for 1A2 (F124), sulfaphenazole for CYP 2C9 (S0758), ketoconazole for CYP 2C19 (K1003), quinidine for 2D6 (Q3625), and ketoconazole for 3A4 (K1003) were purchased from Sigma Aldrich (St. Louis, MO). Recombinant P450 enzymes were obtained from baculovirus constructs expressed in insect cells (BD/Gentest).
Medium-binding white solid Kalypsys plates used. Mixtures kept on ice. 1A2: 10 nM 1A2, 100 uM Luc-ME, 100 mM KPO4; 2C9: 10 nM 2C9, 100 uM Luc-H, 25 mM KPO4; 2C19: 5 nM 2C19, 10 uM Luc-H EGE, 50 mM KPO4; 2D6: 5 nM 2D6, 30 uM Luc-ME EGE, 100 mM KPO4; 3A4: 10 nM, 25 uM Luc-PPXE. All amounts are reflected in their final concentration, working concentration is 2x.
NADPH regeneration solution: 1.3 mM NADP+, 3.3 mM glucose-6-phosphate, 3.3 mM MgCl2, 0.4 U/mL glucose-6-phosphate dehydrogenase for all isozymes, 200 mM KPO4 for 3A4. Mixture prepared at RT but kept on ice during automated run.
RT incubation in auxilliary plate hotel for 1A2, 2D6, and 3A4; 37C for 2C9 and 2C19.
Keywords: P450, CYP1A2, CYP2C19, CYP2C9, CYP2D6, CYP3A4, Luciferase, MLSMR, MLSCN, NIH Roadmap, qHTS, NCGC
% is set by controls: 0 for no effect and ±100 for the full control effect.

Cytochrome P450 3A4 (Homo sapiens), sequence (P08684 whole entry, looked up): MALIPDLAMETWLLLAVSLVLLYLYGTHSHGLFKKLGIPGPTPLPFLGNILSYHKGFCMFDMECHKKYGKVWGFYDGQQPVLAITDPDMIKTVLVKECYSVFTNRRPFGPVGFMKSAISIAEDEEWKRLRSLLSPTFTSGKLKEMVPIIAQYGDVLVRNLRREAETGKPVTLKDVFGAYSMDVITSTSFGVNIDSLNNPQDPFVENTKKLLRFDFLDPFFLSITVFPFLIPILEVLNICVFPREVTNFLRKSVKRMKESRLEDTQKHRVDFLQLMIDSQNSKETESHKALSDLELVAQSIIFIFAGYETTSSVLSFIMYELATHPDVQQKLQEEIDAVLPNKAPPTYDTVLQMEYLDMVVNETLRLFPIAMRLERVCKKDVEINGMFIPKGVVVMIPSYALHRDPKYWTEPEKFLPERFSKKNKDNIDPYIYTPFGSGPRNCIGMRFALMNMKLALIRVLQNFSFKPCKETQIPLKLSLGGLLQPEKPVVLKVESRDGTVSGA

activity, negative = inhibition, inactive:
Cc1cccc(C(=O)NNC(=O)C(=O)NC(C)(C)C)c1 -10.6%
CC(=O)n1nc(-c2ccco2)nc1N -8.68%
CN(C)c1ncc2ncc(=O)n(CCc3ccccc3)c2n1 9.46%
N[C@H](C(=O)O)[C@@H]1[C@@H](C(=O)O)C1(F)F -12.3%
Cc1ccc(C(C2C(=O)CC(C)(C)CC2=O)C2C(=O)CC(C)(C)CC2=O)s1 -24%
Clc1ccc(SCc2cc(-c3ccccc3)no2)cc1 -27.4%
Cc1ccc(-c2ncccc2OC(=O)C23CC4CC(CC(C4)C2)C3)cc1 -12.5% [at 2.29 µM]
CC(=O)NCCNc1ncnc2ccc(-c3ccoc3)cc12 -28.8%
Cc1ccc(C(=O)N/N=C/c2cc(C)n(-c3ccc(Br)cc3)c2C)cc1[N+](=O)[O-] 23.5%
CC12CC[C@@H]3c4ccc(OP(=O)(O)O)cc4CCC3C1CCC2=O (stereo partly specified) 5.91% [at 11.4 µM]
CC1(C)CC(=O)c2cn3ncnc3nc2C1 -2.27%
COc1ccc(S(=O)(=O)N2CCCCCC2)cc1N(C)S(=O)(=O)c1ccc(Cl)cc1 -26.2% [at 2.29 µM]
CCOc1ccc(OCCOc2ncnc3ccccc23)cc1 -3.65% [at 2.29 µM]
Cc1ccc(NC(=O)NNC(=O)C2CC(c3cccnc3)=NO2)cc1 (stereo unspecified) 12.9%
COc1ccc(-n2c(=O)c(-c3cccs3)nc3cnc(Oc4ccccc4)nc32)cc1 -9.44%
Cc1cc(-c2ccccc2)[nH]c(=O)c1S(=O)(=O)c1ccc(Cl)cc1 -12.9%
Oc1ccc2ccccc2c1C=NCc1c(O)ccc2ccccc12 -15.3% [at 11.4 µM]
COCCN(C(=O)Nc1ccc(OC)cc1OC)C1CCN(C(C)=O)CC1 -11.9%
CCc1ccc(-c2ccc(C(=O)C(F)(F)F)[nH]2)cc1 13.7%
Cc1ccccc1Oc1ccc(-c2nc(N)nc(N)n2)cc1 4.65%
COc1ccccc1-c1cc(Nc2ccc(F)cc2)ncn1 -29.9%
CC(=O)[C@@H](C)CCO[C@@]1(C)OCC[C@@H]1C -5.36% [at 11.4 µM]
Cc1c(C(c2cccc([N+](=O)[O-])c2O)c2c(C)n(C)n(-c3ccccc3)c2=O)c(=O)n(-c2ccccc2)n1C -21.7%
CCOC(=O)CN(c1ccccn1)S(=O)(=O)c1ccccc1 -29.6%
Cc1ccc(Oc2nnc(-c3ccccc3)cc2C#N)cc1 -24.2%
CC(C)OCCCn1c(=S)[nH]c2ncccc2c1=O -15.3%
Oc1ccc(Cn2c(-c3ccc(O)cc3)nc3ccccc32)cc1 -21.1% [at 11.4 µM]
O=c1nc(-c2ccccc2)n(-c2ccccc2)c2ncccc12 -9.32%
CC(=O)NNc1nc2ccccc2s1 -8.59%
C=CCN1C(=NC(=O)CC)SC2CS(=O)(=O)CC21 (stereo unspecified) -11.1%
CCOC(=O)N/N=C/c1ccc(F)cc1 2.36%

AC50, active:
CN1CC(c2ccccc2)C2(COc3ccccc3C2=O)C12C(=O)Nc1ccccc12 (stereo unspecified) 3.98 µM
Cc1ccccc1NC(=O)C(C)c1cccc(C(=O)c2ccccc2)c1 (stereo unspecified) 7.94 µM
Cc1cccc(C)c1NC(=S)NC(=O)CCc1ccccc1 12.6 µM
c1ccc(-c2nc(-c3cccs3)[nH]c2-c2ccccc2)cc1 11.2 µM
O=C1C2CCCN2c2ccc(S(=O)(=O)N3CCOCC3)cc2N1Cc1cccc(C(F)(F)F)c1 (stereo unspecified) 15.8 µM
c1ccc2c(c1)ncn2-c1ccc(-c2ccnc(-c3ccncc3)n2)cc1 0.501 µM
CC(/C=C/c1ccccc1)=N/NC(=O)CNC(=O)c1ccc2c(c1)OCO2 6.31 µM
CCOc1ccc(-n2c(N)c(C(=O)NCc3cccnc3)sc2=S)cc1 2 µM
CCn1c2ccccc2c2cc(NC(=O)CSc3nnc(-c4ccc(OC)c(OC)c4)n3N)ccc21 1 µM
Cc1ccc(NC(=O)c2c(C(F)(F)F)nn(C)c2SCc2cccc(C(F)(F)F)c2)cc1C 3.16 µM
CC1(C)CC(=O)C2=C(C1)N(c1ccc(F)cc1)C(N)=C(C#N)C2c1cccs1 (stereo unspecified) 1 µM
CC(C)NC(=O)N1CC[C@@]2(CCCN(C(=O)c3cc(C(F)(F)F)cc(C(F)(F)F)c3)C2)C1 15.8 µM
Cc1cc(F)ccc1S(=O)(=O)Nc1ccccc1C(=O)Nc1ccccc1N1CCOCC1 0.891 µM
Cc1cccc(CNc2ccnc(-c3ccoc3)n2)c1 1 µM
C[C@H](CO)NC(=O)[C@H](C)[C@H]1C[C@]1(C)[C@H](NC(=O)OCc1ccccc1)c1ccccc1 3.98 µM
O=c1sc2ccccc2n1CCCOc1ccccc1 17.8 µM
O=C(c1cc(C(F)(F)F)cc(C(F)(F)F)c1)N1CCC[C@@]2(CCN(c3ncccn3)C2)C1 10 µM
c1ccc(Nc2ncncc2-c2ccoc2)cc1 2 µM
O=C(c1cc2sccc2n1Cc1ccccc1)N1CCN(c2nc3ccccc3s2)CC1 0.631 µM

AC50, inactive:
CCCCN=c1sc(C(=O)OC)cc(=O)n1CCCC
